From PubChem BioAssay (Tox21) come the findings set out here.

A number with no mark means an inactive call. Records with an inconclusive call do not appear. The source made the active and inactive calls. Unless noted, calls follow the shape of the dose curve; as a rule, active = well fitted curve in the direction sought with a large enough effect in the repeat runs; inconclusive = weak or mixed curves; inactive = no such curve, though single readings can be large; an effect the other way counts as inactive or inconclusive.

Test [1] deals with Thyrotropin-releasing hormone receptor (Homo sapiens) (UniProt P34981). Description: qHTS assay to identify small molecule agonists of the thyrotropin-releasing hormone receptor (TRHR) signaling pathway (AID 1346891; calls by dose curve; also: series mostly up to about 58 µM). Put shortly: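 Agonist-mode intracellular calcium readout: kinetic fluorescence over 3 min at 1 s intervals after compound addition to TRHR-HEK293 cells (18 h seeded, 2 h dye-loaded at 37 C). Fifteen concentrations, triplicates.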

A short description of test [2]: Caspase-3/7 induction in HepG2 cells by small molecules, qHTS assay (AID 1346978). Also: nearly all actives have a fitted effect of over 15% in size. A digest of the protocol:
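Caspase-3/7 induction was measured by Caspase-Glo 3/7 luminescence (30 min, room temperature) after a 17 hr compound exposure of wild-type HepG2 cells seeded at 2,000 per well and pre-incubated 5 hr.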

Test [3] is described as follows: Caspase-3/7 induction in CHO-K1 cells by small molecules, qHTS assay (AID 1346980). Also: nearly all actives have a fitted effect of over 15% in size. A digest of the protocol: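 Luminescent Caspase-Glo 3/7 read (30min, room temperature) quantified apoptosis induction. Cells were wild-type CHO-K1, treated with compound for 17hr at 37 C and 5% CO2.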
In general terms: Quantitative high-throughput screening tests each substance at several concentrations.

The nature of test [4]: Caspase-3/7 induction in HepG2 cells by small molecules, qHTS cell viability counter screen (AID 1346981). Also: series mostly up to about 92 µM; nearly all actives have a fitted effect of over 30% in size. Put shortly: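 Counter screen for cytotoxicity: HepG2 exposed 16 hr to compounds, then CellTiter-Fluor viability signal (fluorescence, 1 hr reagent incubation).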
In test [5] the target is Nuclear receptor subfamily 1 group I member 2 (Homo sapiens) (UniProt O75469). Kind of test: Human pregnane X receptor (PXR) small molecule agonists, qHTS assay (AID 1346982). Also: nearly all actives have a fitted effect of over 35% in size. Also: potency is read from the fitted curve at half-maximal effect. Put shortly:
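Luminescence (ONE-Glo, 30 min RT) after 24 hr compound exposure of PXR-Luc HepG2 cells; cells rested 5 hr post-plating in 5% charcoal-stripped FBS medium.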

Test [6] addresses Nuclear receptor subfamily 1 group I member 2 (Rattus norvegicus) (UniProt Q9R1A7). Kind of test: Rat pregnane X receptor (rPXR) activation by small molecules, qHTS assay (AID 1346983). Also: nearly all actives have a fitted effect of over 20% in size. The following applies: rPXR luciferase reporter cells, One-Glo luminescence, 24 h; stronger effect = higher value. Put shortly: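 Luminescent readout (One-Glo luciferase, 30 min room temperature) followed 24 hr compound treatment at 37 C of rPXR cells plated 2,000 per well and preincubated 5hr; qHTS format with compounds delivered in DMSO.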

Test [7] deals with Nuclear receptor subfamily 1 group I member 2 (Homo sapiens) (UniProt O75469). Kind of test: Human pregnane X receptor (PXR) activation by small molecules, qHTS assay (AID 1346985). Also: nearly all actives have a fitted effect of over 40% in size. Put shortly: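 DPX-2 cells (HepG2 co-transfected with a PXR response element and a CYP3A4-promoter luciferase construct) were seeded at 2,000 per well, rested 5 hr at 37C, then exposed to DMSO-dissolved compounds for 24 hr. Activation was read as luciferase luminescence.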

For test [8], the target named is Cytochrome P450 2C19 (Homo sapiens) (UniProt P33261). Description: Cytochrome P450 Family 2 Subfamily C Member 19 (CYP2C19) small molecule antagonists: luciferase reporter qHTS assay (AID 1671197). Also: nearly all actives have a fitted effect of over 65% in size. Also: potency is read from the fitted curve at half-maximal effect. As to activity change, negative = inhibition: series mostly up to about 120 µM. Put shortly:
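Relative luminescence units recorded 20 min after the detection reagent stopped a 1 h, 37C CYP2C19 reaction on proluciferin substrate, which was started by NADPH regeneration following 10 min room-temperature compound preincubation; ketoconazole positive control.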
On the technique in general: A reporter such as luciferase makes a cellular process visible.

Test [9] concerns the target Cytochrome P450 1A2 (Homo sapiens) (UniProt P05177). Description: Cytochrome P450 Family 1 Subfamily A Member 2 (CYP1A2) small molecule antagonists: luciferase reporter qHTS assay (AID 1671199). Also: nearly all actives have a fitted effect of over 50% in size. Also: potency is read from the fitted curve at half-maximal effect. As to activity change, negative = inhibition: series mostly up to about 120 µM. Put shortly: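 Signal from luciferin formed by CYP1A2 from a proluciferin substrate is read as luminescence, expressed in relative luminescence units. Compounds sit with enzyme 10 min, NADPH-driven reaction runs 1 h, all at room temperature.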

Test [10] deals with Voltage-gated inwardly rectifying potassium channel KCNH2 (Homo sapiens) (UniProt Q12809). Kind of test: Human Ether-a-go-go-Related Gene (hERG) channel small molecule antagonists: fluorescence cell-based qHTS assay (AID 1671200). Also: series mostly up to about 77 µM; nearly all actives have a fitted effect of over 50% in size. A digest of the protocol:
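Thallium flux as potassium surrogate: FluxOR II dye loaded 1 h at room temperature into hERG-expressing U2OS cells, then stimulus buffer added after 10 min. Kinetic 480 nm excitation/540 nm emission read, 2 min.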

The nature of test [11]: Human pregnane X receptor (PXR) small molecule agonists, qHTS cell viability counter screen (AID 1346977). Also: nearly all actives have a fitted effect of over 50% in size. A digest of the protocol:
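Same-well viability read: CellTiter-Fluor added after 23 hr compound exposure, fluorescence measured 1 hr later. Cells were PXR-Luc HepG2 seeded at 2,000/well in 5% charcoal-stripped FBS medium, rested 5 hr before dosing at 37 C.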

A short description of test [12]: Caspase-3/7 induction in CHO-K1 cells by small molecules, qHTS cell viability counter screen (AID 1346979). Also: nearly all actives have a fitted effect of over 35% in size. A digest of the protocol: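 Cytotoxicity counter screen: CellTiter-Fluor added to compound-treated wild-type CHO-K1 cells at 16 h (37C, 5% CO2), fluorescence measured 1 h later; same wells as caspase-3/7 measurement.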
The target in test [13] is Cytochrome P450 2D6 (Homo sapiens) (UniProt P10635). Kind of test: Cytochrome P450 Family 2 Subfamily D Member 6 (CYP2D6) small molecule antagonists: luciferase reporter qHTS assay (AID 1671196). Also: series mostly up to about 120 µM; nearly all actives have a fitted effect of over 50% in size. A digest of the protocol: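 Inhibition of CYP2D6 was gauged by loss of luminescence, since light produced tracks the luciferin generated from a proluciferin substrate. A 10 min room-temperature preincubation preceded 1 h NADPH-supported turnover.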

Test [14] addresses Cytochrome P450 2C9 (Homo sapiens) (UniProt P11712). Description: Cytochrome P450 Family 2 Subfamily C Member 9 (CYP2C9) small molecule antagonists: luciferase reporter qHTS assay (AID 1671198). Also: nearly all actives have a fitted effect of over 50% in size. Also: potency is read from the fitted curve at half-maximal effect. As to activity change, negative = inhibition: series mostly up to about 120 µM. Put shortly: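 Enzyme-substrate mix preincubated with compound 10 min at room temperature; reaction started with NADPH regeneration solution, 1 h 37C. Luminescent luciferin product read after 20 min detection reagent.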

Test [15] deals with Cytochrome P450 3A4 (Homo sapiens) (UniProt P08684). Description: Cytochrome P450 Family 3 Subfamily A Member 4 (CYP3A4) small molecule antagonists: luciferase reporter qHTS assay (AID 1671201). A digest of the protocol:
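Recombinant human CYP3A4 converts a proluciferin substrate to luciferin over 1 h at room temperature after NADPH regeneration solution is added (compound preincubated 10 min); detection reagent stops reaction, luminescence read 20 min later as relative units.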
% is scaled to controls: 0 for no effect and ±100 for the full control effect.

Chain of Cytochrome P450 2C9 (Homo sapiens) (P11712 whole entry, looked up): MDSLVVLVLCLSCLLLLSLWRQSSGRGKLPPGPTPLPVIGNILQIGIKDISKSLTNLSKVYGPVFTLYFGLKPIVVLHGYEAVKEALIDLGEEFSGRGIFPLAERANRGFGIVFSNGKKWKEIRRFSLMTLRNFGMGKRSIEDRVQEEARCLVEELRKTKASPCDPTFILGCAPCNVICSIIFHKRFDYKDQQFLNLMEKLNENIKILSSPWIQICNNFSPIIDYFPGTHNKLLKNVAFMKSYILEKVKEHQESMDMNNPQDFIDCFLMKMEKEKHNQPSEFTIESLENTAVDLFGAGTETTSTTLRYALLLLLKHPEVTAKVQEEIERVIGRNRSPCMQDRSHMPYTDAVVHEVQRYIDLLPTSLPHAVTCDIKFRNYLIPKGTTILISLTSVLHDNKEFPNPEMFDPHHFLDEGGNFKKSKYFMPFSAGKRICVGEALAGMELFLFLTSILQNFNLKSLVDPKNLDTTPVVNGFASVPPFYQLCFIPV
Chain of Cytochrome P450 1A2 (Homo sapiens) (P05177 whole entry, looked up): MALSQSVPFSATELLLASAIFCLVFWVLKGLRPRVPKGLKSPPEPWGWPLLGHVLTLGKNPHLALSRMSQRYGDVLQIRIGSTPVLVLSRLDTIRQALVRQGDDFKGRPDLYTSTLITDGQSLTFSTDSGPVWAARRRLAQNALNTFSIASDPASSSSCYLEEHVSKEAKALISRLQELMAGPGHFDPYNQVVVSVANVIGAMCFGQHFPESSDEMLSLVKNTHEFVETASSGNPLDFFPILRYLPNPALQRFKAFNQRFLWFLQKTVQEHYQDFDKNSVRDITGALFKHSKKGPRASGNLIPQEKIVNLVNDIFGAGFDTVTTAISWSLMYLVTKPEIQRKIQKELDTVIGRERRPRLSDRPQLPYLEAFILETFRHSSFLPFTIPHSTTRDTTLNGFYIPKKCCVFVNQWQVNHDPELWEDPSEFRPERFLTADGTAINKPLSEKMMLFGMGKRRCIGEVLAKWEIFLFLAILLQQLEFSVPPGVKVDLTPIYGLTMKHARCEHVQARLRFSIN
Chain of Cytochrome P450 3A4 (Homo sapiens) (P08684 whole entry, looked up): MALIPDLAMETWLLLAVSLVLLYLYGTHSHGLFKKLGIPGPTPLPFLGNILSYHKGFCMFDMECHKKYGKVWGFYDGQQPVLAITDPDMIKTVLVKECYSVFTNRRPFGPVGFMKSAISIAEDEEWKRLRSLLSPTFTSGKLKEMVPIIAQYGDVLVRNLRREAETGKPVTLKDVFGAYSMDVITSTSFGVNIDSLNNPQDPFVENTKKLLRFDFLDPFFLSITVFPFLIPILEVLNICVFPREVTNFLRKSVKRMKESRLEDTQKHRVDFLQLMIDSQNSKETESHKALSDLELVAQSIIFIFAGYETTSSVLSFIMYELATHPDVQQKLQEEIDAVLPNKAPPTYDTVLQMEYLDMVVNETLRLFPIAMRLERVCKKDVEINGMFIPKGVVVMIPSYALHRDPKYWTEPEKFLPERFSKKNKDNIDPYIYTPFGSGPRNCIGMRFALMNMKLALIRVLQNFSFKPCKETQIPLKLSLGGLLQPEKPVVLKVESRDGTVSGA
Chain of Cytochrome P450 2D6 (Homo sapiens) (P10635 whole entry, looked up): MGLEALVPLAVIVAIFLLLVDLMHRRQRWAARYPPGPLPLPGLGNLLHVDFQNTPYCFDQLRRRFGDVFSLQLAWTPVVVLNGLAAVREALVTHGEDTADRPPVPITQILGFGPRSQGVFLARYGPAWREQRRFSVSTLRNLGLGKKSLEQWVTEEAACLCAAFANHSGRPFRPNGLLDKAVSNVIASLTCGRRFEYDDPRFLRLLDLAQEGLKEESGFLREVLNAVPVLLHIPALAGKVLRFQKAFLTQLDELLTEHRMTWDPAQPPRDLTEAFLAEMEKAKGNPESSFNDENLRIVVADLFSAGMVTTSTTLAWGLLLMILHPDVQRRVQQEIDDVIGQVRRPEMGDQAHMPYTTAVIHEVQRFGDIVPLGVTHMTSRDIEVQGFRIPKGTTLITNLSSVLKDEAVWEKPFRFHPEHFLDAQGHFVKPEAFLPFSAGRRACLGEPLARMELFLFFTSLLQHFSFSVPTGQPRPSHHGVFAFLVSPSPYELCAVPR
Chain of Nuclear receptor subfamily 1 group I member 2 (Homo sapiens) (O75469 whole entry, looked up): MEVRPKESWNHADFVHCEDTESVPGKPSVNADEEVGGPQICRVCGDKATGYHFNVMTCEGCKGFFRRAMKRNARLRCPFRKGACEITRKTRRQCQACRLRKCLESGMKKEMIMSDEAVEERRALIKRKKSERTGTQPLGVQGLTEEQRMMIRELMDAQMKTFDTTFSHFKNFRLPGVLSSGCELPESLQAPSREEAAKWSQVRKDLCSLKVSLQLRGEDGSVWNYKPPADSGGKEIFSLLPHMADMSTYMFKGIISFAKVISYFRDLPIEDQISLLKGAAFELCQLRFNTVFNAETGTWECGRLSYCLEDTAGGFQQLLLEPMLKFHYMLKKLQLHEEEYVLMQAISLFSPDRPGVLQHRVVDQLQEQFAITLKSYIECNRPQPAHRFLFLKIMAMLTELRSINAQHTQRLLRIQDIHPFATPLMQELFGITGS
Chain of Voltage-gated inwardly rectifying potassium channel KCNH2 (Homo sapiens) (Q12809 whole entry, looked up): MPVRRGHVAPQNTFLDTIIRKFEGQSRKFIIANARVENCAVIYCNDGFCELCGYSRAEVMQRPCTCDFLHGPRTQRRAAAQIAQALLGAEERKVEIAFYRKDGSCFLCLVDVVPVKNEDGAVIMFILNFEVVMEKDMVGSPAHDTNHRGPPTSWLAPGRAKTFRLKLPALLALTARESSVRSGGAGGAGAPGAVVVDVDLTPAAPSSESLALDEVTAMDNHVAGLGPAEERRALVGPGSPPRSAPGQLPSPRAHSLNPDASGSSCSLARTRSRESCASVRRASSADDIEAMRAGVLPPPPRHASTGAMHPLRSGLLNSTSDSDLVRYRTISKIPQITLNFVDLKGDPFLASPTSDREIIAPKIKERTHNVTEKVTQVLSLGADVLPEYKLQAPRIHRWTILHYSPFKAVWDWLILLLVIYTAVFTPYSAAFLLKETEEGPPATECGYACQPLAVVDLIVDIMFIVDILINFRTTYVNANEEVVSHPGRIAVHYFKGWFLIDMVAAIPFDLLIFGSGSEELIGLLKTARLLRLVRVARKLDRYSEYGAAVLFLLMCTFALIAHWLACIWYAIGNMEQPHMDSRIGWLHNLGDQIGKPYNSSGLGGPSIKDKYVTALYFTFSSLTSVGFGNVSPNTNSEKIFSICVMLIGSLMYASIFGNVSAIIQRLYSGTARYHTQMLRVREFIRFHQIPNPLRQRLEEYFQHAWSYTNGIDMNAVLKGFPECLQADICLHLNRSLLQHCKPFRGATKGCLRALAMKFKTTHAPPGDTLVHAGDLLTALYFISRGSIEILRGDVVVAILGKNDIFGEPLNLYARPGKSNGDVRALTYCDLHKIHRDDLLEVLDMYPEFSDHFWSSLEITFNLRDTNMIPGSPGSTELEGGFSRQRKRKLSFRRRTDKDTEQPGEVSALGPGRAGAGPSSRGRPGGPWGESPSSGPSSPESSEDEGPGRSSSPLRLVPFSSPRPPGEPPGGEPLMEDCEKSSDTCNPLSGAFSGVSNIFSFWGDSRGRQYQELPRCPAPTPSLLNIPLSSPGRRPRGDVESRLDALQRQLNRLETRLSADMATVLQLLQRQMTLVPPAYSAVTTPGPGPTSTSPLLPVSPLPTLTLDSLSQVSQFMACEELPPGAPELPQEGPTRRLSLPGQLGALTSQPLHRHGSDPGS
Chain of Thyrotropin-releasing hormone receptor (Homo sapiens) (P34981 whole entry, looked up): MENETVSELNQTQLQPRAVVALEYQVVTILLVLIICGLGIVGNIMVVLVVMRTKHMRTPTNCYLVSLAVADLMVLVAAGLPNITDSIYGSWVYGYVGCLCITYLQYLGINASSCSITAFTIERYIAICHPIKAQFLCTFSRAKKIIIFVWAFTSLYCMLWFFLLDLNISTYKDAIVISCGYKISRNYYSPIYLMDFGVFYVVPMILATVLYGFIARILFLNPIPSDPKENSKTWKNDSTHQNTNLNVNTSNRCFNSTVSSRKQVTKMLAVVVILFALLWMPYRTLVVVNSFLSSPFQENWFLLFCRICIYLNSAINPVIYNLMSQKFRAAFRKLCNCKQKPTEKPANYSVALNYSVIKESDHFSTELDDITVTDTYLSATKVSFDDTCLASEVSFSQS
Chain of Cytochrome P450 2C19 (Homo sapiens) (P33261 whole entry, looked up): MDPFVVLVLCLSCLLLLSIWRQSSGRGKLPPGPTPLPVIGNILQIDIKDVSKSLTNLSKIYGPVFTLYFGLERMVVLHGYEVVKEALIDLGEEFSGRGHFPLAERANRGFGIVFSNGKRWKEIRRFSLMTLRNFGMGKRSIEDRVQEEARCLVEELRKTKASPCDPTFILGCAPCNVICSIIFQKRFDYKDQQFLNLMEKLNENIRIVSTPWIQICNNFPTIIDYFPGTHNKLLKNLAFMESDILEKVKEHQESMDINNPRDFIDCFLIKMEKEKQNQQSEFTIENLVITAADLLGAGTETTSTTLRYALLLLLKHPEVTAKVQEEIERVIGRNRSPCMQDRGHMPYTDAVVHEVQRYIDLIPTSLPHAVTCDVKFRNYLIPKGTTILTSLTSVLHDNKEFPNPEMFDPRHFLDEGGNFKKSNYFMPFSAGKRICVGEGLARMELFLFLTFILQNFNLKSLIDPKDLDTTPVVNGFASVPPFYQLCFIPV
Chain of Nuclear receptor subfamily 1 group I member 2 (Rattus norvegicus) (Q9R1A7 whole entry, looked up): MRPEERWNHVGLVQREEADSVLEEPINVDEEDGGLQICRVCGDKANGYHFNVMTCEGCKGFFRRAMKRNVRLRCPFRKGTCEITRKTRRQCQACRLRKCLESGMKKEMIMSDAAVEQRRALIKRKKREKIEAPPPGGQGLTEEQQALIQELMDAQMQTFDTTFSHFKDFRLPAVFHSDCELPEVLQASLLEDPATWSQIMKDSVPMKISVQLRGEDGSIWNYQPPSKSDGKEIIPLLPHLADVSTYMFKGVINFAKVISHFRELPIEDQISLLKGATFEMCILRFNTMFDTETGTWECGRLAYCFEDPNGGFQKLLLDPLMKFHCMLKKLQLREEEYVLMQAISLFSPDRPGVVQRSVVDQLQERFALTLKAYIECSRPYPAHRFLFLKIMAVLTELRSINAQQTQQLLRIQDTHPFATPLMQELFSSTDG

`O=C1c2cccc3c2[C@H](CCC3)CN1[C@@H]1CN2CCC1CC2`: the call in test [1] and in [3] was inactive. Moreover, the Potency result in test [2], in [4], in test [5], in test [7], in test [8] and in test [9] was “inactive” throughout. For the same compound, the Potency result in test [10] is “inactive”. Further, the max activation in [6] was -9.35%.
On to `CCOCCOC(=O)/C=C/c1ccc(OC)cc1`, for which the Potency entry in [11], in test [2], in [12], in test [4], in [5] and in [13] was “inactive” each time. Moreover, the Potency entry in [10] and in [15] was “inactive” in each case. For the same compound, the outcome in [3] was inactive. The results for the Potency in test [8], in test [14] and in test [9] were 34.7 µM (active), 13.8 µM (active) and 7.76 µM (active), respectively.
Regarding `CCCCCCCC/C=C\CCCCCCCC(=O)OCCCC`, the activation in [1] is 0.159% [at 11.8 µM]; in test [5] it was 3.05% [at 19 µM]. Besides, the activity change, negative = cytotoxicity in test [11] was 1.78% [at 19 µM]; in [12], 3.24% [at 19 µM]; in test [4] it was 2.37% [at 19 µM]. The caspase-3/7 activation in test [3] was -0.343% [at 19 µM]. The activity change, negative = inhibition in test [13] was -8.07% [at 23.6 µM]; in [8] it was -24.4% [at 23.6 µM]; in [10], -0.621% [at 15.8 µM]; in [15], -4.05% [at 23.6 µM]. The Potency result in test [9] was “inactive”.
Turning to `COCCOCCOCCOCCO`, the compound was classed as inactive in [1] and in [3]. For the same compound, the Potency entry in test [11], in test [12], in [5], in [8], in test [14] and in [10] was “inactive” throughout. For the same compound, in [15], the Potency entry is “inactive”.
Take `COc1ccc(C2CNC(=O)C2)cc1OC1CCCC1` (stereo not given): the outcome in [1] and in test [3] was inactive. The Potency result in test [11], in [12], in test [4], in [13], in [8] and in [14] was “inactive” throughout. The Potency entry in test [10] and in test [15] was “inactive” throughout. Besides, the max activation in [6] is -2.12%. Moreover, the Potency in [9] is 13.8 µM (active).
For `O=C1c2ccccc2C(=O)N1CCl`, the compound was called inactive in test [1] and in test [3]. The Potency entry in test [11], in test [12], in test [4], in [5], in test [8] and in [14] was “inactive” throughout. The Potency result in test [10] and in [15] was “inactive” each time.
In the case of `O=C(O)C(=O)Cc1ccccc1`, the result in test [1] and in test [3] was inactive. In addition, the Potency entry in [11], in [12], in test [4], in test [5], in test [13] and in test [14] was “inactive” throughout. The Potency result in test [10] and in test [15] was “inactive” in each case.
As for `CC(=O)c1ccc2c(c1)Cc1ccccc1-2`, the compound was called inactive in [1] and in test [3]. In addition, the Potency result in test [2], in test [12], in test [13], in test [10] and in test [15] was “inactive” each time. The Potency in test [5] was 54.5 µM (active); in [8] it was 20 µM (active); in test [14], 12.6 µM (active); in test [9] it was 1.79 µM (active).
